Most compounds without a hit are left out; they make up all but 21% or so of the library.
HCV inh = qHTS Assay for Inhibitors of Hepatitis C Virus (HCV); 340,000 compounds, 3.4% hits; Huh7.5.1 HCVcc-Cre infection, luciferase reporter, 44 h; Potency, µM (top dose mostly 41.8 µM), actives largely listed as inhibitors
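Compounds are dispensed onto cells plated 4 h earlier at 1,000 per well, with HCVcc-Cre virus (about 0.5 moi) added next. Following 44 h of culture, luminescent signal is measured for 15 sec after 15 min with substrate at room temperature.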
Pf growth 96h = Primary qHTS for delayed death inhibitors of the malarial parasite plastid, 96 hour incubation; 320,000 compounds, 6.9% hits; AID 504834, 2011; Potency, µM (series often up to 28.7 µM), hits mostly inhibitors; P. falciparum luciferase reporter growth, 96 h
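Parasite growth measured via integrated firefly luciferase reporter in P. falciparum. Infected erythrocytes at 2% hematocrit, 0.05% parasitemia final were treated 96 hours at 37 C under 5% CO2, and luminescence was read.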
HCMV inh = qHTS Assay for inhibitors of the human cytomegalovirus (HCMV); HFF cells, HCMV-luciferase reporter, 72 h; stronger effect = lower value; activity change, negative = inhibition, % at 57.5 µM; 410,000 compounds, 4.5% hits; AID 1259415, 2018; in the data active = activity change below about -60%; inconclusive = no clear call, values can overlap the other calls; inactive = above about -39%
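Two-dose cell screen: HFF monolayers treated with compounds and infected with luciferase-expressing HCMV at 1 PFU/cell, 72 h at 37C, then lysed for luciferase measurement.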
Shiga inhibitor = A qHTS for Small Molecule Inhibitors of Shiga Toxin | Vero cells, Shiga toxin protein synthesis inhibition reporter | inhibition, % at 38.7 µM | 290,000 compounds, 9.2% hits; in the data active = inhibition mostly above about 28%, no sharp cut-off; inactive = mostly below about 43%
Cycloheximide cs = Cycloheximide Counterscreen for Small Molecule Inhibitors of Shiga Toxin; AID 2314, 2010; max response, %; 300,000 compounds, 12% hits; cell reporter, cycloheximide protein synthesis inhibition counterscreen; in the data active = max response mostly above about 13%, no sharp cut-off; inactive = mostly below about 14%; also: read at 38.3 µM for the half of the compounds with a filed dose
Pf growth 48h = Primary qHTS for delayed death inhibitors of the malarial parasite plastid, 48 hour incubation | P. falciparum luciferase growth in erythrocytes, 48 h | Potency, µM (doses to about 28.7 µM), most hits filed as inhibitors | 310,000 compounds, 5.9% hits
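Parasite viability was followed by luminescence of a genomically integrated firefly luciferase. Cultures held 0.1% parasitemia at 2% hematocrit (final), incubated under 5% CO2 at 37 C.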
Hits are given with their value; i = inactive; ? = inconclusive; nt = not tested or not shown; + = active, no number; [ ] = another dose, or the depositor's remark. Unless noted, calls follow the shape of the dose curve; as a rule, active = well fitted inhibition curve with a large enough effect; inconclusive = small, poorly fitted or top-dose-only effect, or another doubt; inactive = no such curve, though single readings can be large or run the other way.

SMILES	HCV inh	Pf growth 96h	HCMV inh	Shiga inhibitor	Cycloheximide cs	Pf growth 48h
Cc1cc(C)nc(NC(=O)c2cccs2)c1	i	?	i	nt	21	i
COc1ccc(-n2cc(C(=O)NCCc3ccc(C)cc3)c3ccccc3c2=O)cc1	nt	nt	i	nt	nt	nt
CN1CCN(C(CNC(=O)C(=O)NC2CCCCC2)c2ccc(F)cc2)CC1 (stereo not drawn)	i	i	i	nt	nt	i
O=C(Cc1n[nH]c(=O)c2ccccc12)OCC(=O)c1ccccc1	i	i	i	nt	nt	i
Cc1nnc(N2CCC(C(=O)NCCC(C)C)CC2)c2nn(-c3ccc(Cl)cc3)c(C)c12	nt	nt	i	nt	nt	nt
CC1=Nc2cc(C(=O)NC(C)C)ccc2Sc2ccc(C)cc21	nt	nt	-76.9	nt	nt	nt
CCOc1ccccc1C1N=C(c2ccc(OC)cc2)CC(c2ccccc2O)N1 (stereo not drawn)	?	i	i	114	46	i
CCC[C@H]1[C@H](N(C)Cc2ccccc2)CC[C@@]23CCCN2C(=O)CCC[C@@H]13	nt	nt	i	nt	nt	nt
Cc1ccc(C(=O)Nc2ccc(N3CCN(S(C)(=O)=O)CC3)cc2)cc1C	i	?	i	i	i	i
CCOC(=O)N1CCC(NC(=O)c2cnn(-c3ccc(OC)cc3)c2C2CCN(C(=O)OC(C)(C)C)CC2)CC1	nt	nt	i	nt	nt	nt
Cn1cc(CN2CCC[C@H]2CO)c(-c2cccc(Cl)c2)n1	i	?	i	i	27	i
Cc1c(C(=O)Nc2ccc3c(c2)OCO3)sc2nc(-c3ccccc3)cn12	4µM	?	i	i	i	13µM
CCOc1ccccc1NC(=O)CN1C(=O)COc2ccc(S(=O)(=O)N3CCCCCC3)cc21	nt	nt	i	nt	nt	nt
CCOc1ccc(CNC(=O)CCS(=O)(=O)Cc2ccc(C)cc2)cc1OC	i	i	i	i	i	i
CC(=O)c1cccc(NS(=O)(=O)N2CCOCC2)c1	i	?	i	i	i	i
O=C(O)C(Cc1ccc(Cl)cc1)Sc1nc2ccccc2[nH]1 (stereo not drawn)	i	i	i	i	i	i
CCCCCCC(NC(=O)Cc1ccc2ccccc2c1)C(=O)O (stereo not drawn)	i	nt	i	nt	nt	nt
Cc1ccc(C(=O)COC(=O)c2cc(-c3ccc(Cl)cc3)nc3ccccc23)cc1	nt	nt	i	nt	nt	nt
Cc1noc(C)c1-c1ccc2ncnc(NC3CCCc4ccccc43)c2c1 (stereo not drawn)	nt	nt	nt	i	i	nt
COc1ccc(C(=O)NN)cc1	i	i	i	i	24	i
Cc1ccc(-c2cc3ncc4c(n3n2)-c2cc(Cl)ccc2OC4)cc1	nt	nt	i	nt	nt	nt
Clc1ccc(CC[C@H](Cn2ccnc2)Sc2c(Cl)cccc2Cl)cc1	nt	2µM	nt	nt	nt	5.7µM
CCOC(=O)CNC(=O)CSc1nc2cccnc2n1C1CCCCC1	i	9.3µM	i	i	i	i
CN(C)CC#CCC(O)(c1ccccc1)C1CCCC1 (stereo not drawn)	?	nt	i	i	i	i
CCN1CCN(Cc2ccc(OCc3ccccc3)c(OC)c2)CC1	i	i	i	105	49	i
SMILES	HCV inh	Pf growth 96h	HCMV inh	Shiga inhibitor	Cycloheximide cs	Pf growth 48h
C[C@H]1CCC[C@]2(O[C@H](CCO)C[C@@H](O)[C@@H]2O)O1	i	nt	i	nt	nt	nt
Cc1ccc2cc(C(c3nnnn3Cc3ccccc3)N3CCN(c4ccccc4)CC3)c(=O)[nH]c2c1 (stereo not drawn)	?	i	i	i	i	5.9µM
COc1ccc(-c2cc(C(=O)OCC(=O)N(C)C3CCS(=O)(=O)C3)c3ccccc3n2)cc1OC (stereo not drawn)	3.2µM	i	i	i	17	i
COc1ccc(CN(C(=O)CSc2nnc(-c3c[nH]c4ccccc34)o2)c2ccc(F)cc2)cc1OC	5.01µM	?	-70.1	51.5	40.6	4.15µM
CCN(CC)S(=O)(=O)c1cc(C)ccc1NC(=S)Nc1cccnc1	11µM	i	-69	i	i	i
CN1CCC2(CC1)N=C(c1ccc(F)cc1)C(=S)N2	i	?	i	i	i	i
COc1cc(C(=O)Nc2ccc3c(c2)CCN3C(C)=O)cc(OC)c1OC	i	i	-74	i	i	i[5.75 µM]
Cc1ccccc1NS(=O)(=O)c1ccc(-c2ccc(=O)[nH]n2)o1	i	13.1µM	i	i	i	i
CCC(=O)Nc1cc(SCCO)cc([N+](=O)[O-])c1	nt	i	i	i	i	i
OC(COc1ccc(Cl)cc1Cl)Cn1ccnc1 (stereo not drawn)	i	i	i	i	13	nt
CCCCCCCCCCCC[n+]1ccc2ccccc2c1	nt	3µM	nt	nt	nt	0.3µM
NC(=O)C1CCN(C(=O)CCNS(=O)(=O)c2ccccc2F)CC1	i	i	i	nt	nt	i
CC(=O)c1c(N2CCN(c3ccc(F)cc3)CC2)nc(=S)n(Cc2ccccc2)c1C	?	i	-68	i	i	?
Cc1cccc(NC(=O)c2ccc3[nH]c(C)cc(=O)c3c2)c1	nt	nt	i	nt	nt	nt
CCOC(=O)c1sc2c(c1C)c(=O)c(C(=O)OCC)cn2CC	i	i	i	i	i	2.3µM
CN(C)/C=N/NC(=O)C1Cc2c(ccc3ccccc23)O1 (stereo not drawn)	i	i	i	i	i	?
CN(C)c1ccc(C(=O)Nc2ccc(O)c3c(=O)cc(-c4ccccc4Cl)oc23)cc1	32µM	?	i	i	i	?
CCOc1ccccc1NC(=O)CSC1=C(C#N)C(c2ccco2)C(C(=O)Nc2nc3ccccc3s2)=C(C)N1 (stereo not drawn)	i	?	i	i	i	9.3µM
CCc1nn2c(=O)cc(CSCC(=O)Nc3ccccc3Cl)nc2s1	i	?	nt	i	i	i
CCOc1ccccc1-n1nnnc1SCC(=O)NC(=O)Nc1ccc2c(c1)OCCO2	i	nt	i	i	13	i
COc1ccc(S(=O)(=O)N2CCCCC2)cc1NC(=O)CSc1ncnc2ccccc12	?	2.3µM	i	i	i	12µM
c1ccc(Cn2ccc(-c3cnc(-c4ccccc4)s3)n2)cc1	?	i	i	109	41	nt
COc1ccc(CS(=O)(=O)c2ncn[nH]2)cc1	i	i	i	i	i	i
CCN(CC)C(=O)c1ccc(NC(=O)COc2ccc(-c3nn(C)c(=O)c4ccccc34)cc2)cc1	?	?	i	i	i	13.1µM
O=C(Nc1ccc(Cl)c(Cl)c1)Nc1ccccn1	i	i	i	66	46	i
CCN1CC=C2C(C#N)=C(N)C(C#N)(C#N)C(CCc3ccccc3)C2C1 (stereo not drawn)	i	10.4µM	i	i	i	10.4µM
Cc1ccc(S(=O)(=O)N(C)Cc2cc3ccccc3[nH]c2=O)cc1	i	9.3µM	i	i	i	?
Cc1cc(C)c(S(=O)(=O)N/N=C/c2ccc3c(c2)OCO3)c(C)c1	i	i	i	i	14	i

Source: PubChem BioAssay
